Only some compounds are listed: those with a hit (about 21% of all), similar ones and a draw of the others.
Pf growth 96h – P. falciparum growth inhibition at 96 hour, primary screen for plastid delayed-death inhibitors | actives 6.9% (n = 320,000) | P. falciparum luciferase reporter growth, 96 h | Potency, µM (doses to about 28.7 µM), for inactives: top-dose activity change, negative = inhibition, actives largely listed as inhibitors; note: potency is the fitted concentration of half-maximal effect; % is set by controls: 0 for no effect and ±100 for the full control effect
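96 h incubation, 37 C, 5% CO2, of luciferase-reporter P. falciparum-infected RBCs (2% hematocrit, 0.05% parasitemia final) with test compounds; endpoint luminescence.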
NS1 function inh – influenza NS1 inhibition | Potency, µM (highest dose often 46.1 µM), without a hit: at the highest dose activity, positive = more growth | actives 0.4% (n = 270,000); calls by dose curve; note: potency is the fitted concentration of half-maximal effect; actives are rising curves; nearly all actives have a fitted effect of over 50% in size
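Recovery from NS1-induced slow growth read by OD600 in budding yeast switched to galactose assay medium (pH 6.0, -URA) at 1:100 dilution. Compound 23 nl per well; the matching strain lacking NS1 serves as control.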
Shiga inhibitor – Shiga toxin inhibition | Vero cells, Shiga toxin protein synthesis inhibition reporter | inhibition, % at 38.7 µM | actives 9.2% (n = 290,000) | AID 2315; in the data active = inhibition mostly above about 28%, no sharp cut-off; inactive = mostly below about 43%; note: 0% is about no effect
Pf growth 48h – inhibits P. falciparum growth in the first generation, 48 h; P. falciparum luciferase growth in erythrocytes, 48 h; Potency, µM (doses to about 28.7 µM), inactives show at the highest dose activity change, negative = inhibition, most hits filed as inhibitors; actives 5.9% (n = 310,000); note: potency is the fitted concentration of half-maximal effect; % is set by controls: 0 for no effect and ±100 for the full control effect
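Compounds are pin-transferred into medium, infected erythrocytes (2% hematocrit, 0.1% parasitemia final) are added, and plates sit one parasite generation at 37 C in 5% CO2. Detection reagent is then added and luminescence measured.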
Cycloheximide cs – affects cycloheximide protein synthesis inhibition readout, counter-screen | cell reporter, cycloheximide protein synthesis inhibition counterscreen | max response, % | actives 12% (n = 300,000); in the data active = max response mostly above about 13%, no sharp cut-off; inactive = mostly below about 14%; note: read at 38.3 µM for the half of the compounds with a filed dose; 0% is about no effect
Starred values were filed as active, the others as inactive; i = inactive; ? = inconclusive; . = no result given; [ ] = remark or other dose. Unless noted, calls come from the whole dose curve; as a rule, active = well fitted inhibition curve with a large enough effect; inconclusive = small, poorly fitted or top-dose-only effect, or another doubt; inactive = no such curve, though single readings can be large or run the other way.

SMILES | Pf growth 96h | NS1 function inh | Shiga inhibitor | Pf growth 48h | Cycloheximide cs
CCc1nc2ccccc2nc1N1CCN(S(=O)(=O)c2ccccc2)CC1 | 15µM* | 2% | -4 | ? | -2
COCCN1C(=O)N(c2ccc(OC)cc2)C(=O)C1CC(=O)Nc1cccc(F)c1 (stereo not drawn) | 0% | 14% | -7 | -5% | -3
CCOc1ccccc1NC(=O)c1cc(-c2cc(OC)c(OC)c(OC)c2)nc2ccccc12 | ? | ? | 9 | ? | -4
CN(C)/C=C/c1oc2ccc(O)cc2c1[N+](=O)[O-] | 39% | . | 146* | 54% | 37
Cc1ccnc2nc(C(=O)Nc3nccs3)nn12 | . | 11% | 29 | 69% | 22*
O=C1CSC(c2cccc([N+](=O)[O-])c2)N1Cc1ccccc1 (stereo not drawn) | ? | 10% | 13 | -20% | -2
CCOc1ccccc1-c1noc(CCCC(=O)NC2CCCCC2)n1 | 15% | 12% | -7 | ? | 0
O=Nc1ccc(NOC(=O)c2ccc(Br)cc2)cc1 | -12% | -18% | 26 | 3% | 21
Cn1c(SCC(=O)c2ccccc2)nnc1-c1ccccn1 | 40% | 0% | 113* | 59% | 53*
COc1ccc(C)cc1Nc1nc(-c2c[nH]c3ccccc23)cs1 | 2.1µM* | ? | -17 | ? | 9
Nc1cccc(-c2cc3ccccc3oc2=O)c1 | ? | 11% | 8 | 62% | 6
COc1ccc(NC(=O)c2cccs2)cc1OC | 170% | -4% | 19 | 52% | 19*
CCCC(=O)Nc1ccccc1NC(=O)c1ccc(OC(C)=O)cc1 | 33% | 1% | 10 | 7% | -3
CCOC(=O)N1CCN(c2c(N3CCN(C(=O)OCC)CC3)c(=O)c2=O)CC1 | 4% | 2% | -8 | 8% | 1
Cc1cccc(NC(=O)N2CCCC2C(=O)NCc2ccccc2)c1 (stereo not drawn) | 9.3µM* | 4% | . | -9% | -2
COc1ccc(Nc2nc(-c3cccc(OC)c3O)nc3ccccc23)cc1 | ? | 11% | 50* | 7.4µM* | 33*
CN(C(=O)CSc1cn(CC(=O)N2CCOCC2)c2ccccc12)c1ccccc1 | ? | ? | 10 | -3% | 17
COc1ccc(NC(=O)C(NC(=O)c2ccc(=O)[nH]c2)c2ccc(OC)cc2)cc1 (stereo not drawn) | 36% | -7% | -11 | -26% | -2
Cc1cc(C(=O)CSc2n[nH]c(N)n2)c(C)n1-c1cccc(F)c1 | 7% | 5% | 73* | 6% | 20*
CC(C)Cn1c(N)c(C(=O)CSc2nnc(C3CC3)n2C2CC2)c(=O)n(C)c1=O | 8.3µM* | . | . | ? | .
Cc1cc(/C=C(\C#N)C(=O)NCc2cccs2)c(C)n1-c1ccccc1F | 111% | 5% | 80* | 25% | 52*
CCCC(C)NC(=O)COC(=O)c1ccccc1SCC(=O)NC(C)CCC (stereo not drawn) | -31%[5.75 µM] | . | -18 | -28% | -3
COC(=O)c1ccc(NC(=O)N2CCCC(C(=O)c3ccccc3OC)C2)cc1 (stereo not drawn) | 23% | -1% | 27 | -5% | -2
N#Cc1cc(-c2ccccc2)nc(Oc2ccc(Cl)cc2)n1 | ? | -3% | -1 | -32% | -5
O=C1c2ccccc2C(=O)N1CCOc1ccccc1Br | 20% | -16% | 73* | 21% | 42*
SMILES | Pf growth 96h | NS1 function inh | Shiga inhibitor | Pf growth 48h | Cycloheximide cs
O=C(O)c1cccc(S(=O)(=O)Nc2ccc(OCc3ccccc3)cc2)c1 | 3% | 29% | 2 | 9% | -3
N/C(=N\OC(=O)Cc1cccs1)c1ccccc1 | 39% | -2% | 59* | 104% | 28*
CCc1cc2c(=O)n(Cc3ccco3)c(SCc3c(C)noc3C)nc2s1 | ? | -19% | 42* | ? | 12*
Cc1ncc([N+](=O)[O-])n1CC(=O)Nc1ccc(F)cc1 | ? | 7% | -9 | -3%[0.00184 µM] | -2
CCN1CCCC1CNS(=O)(=O)c1c(C)cc(C)cc1C (stereo not drawn) | -25% | 3% | 2 | -18% | -2
CC1CCCC(NC(=O)c2cccc(S(=O)(=O)N3CCN(c4ccccc4)CC3)c2)C1C (stereo not drawn) | 12% | . | . | ? | .
CCN(C(=O)c1ccccc1F)c1nc(-c2ccc(OC)cc2)cs1 | -23% | 16% | 51* | 4% | 44*
Cc1cc(C)n(-c2ncnc3ccccc23)n1 | 36% | . | -11 | -4% | 2
O=C(NCCN1CCN(C(=O)Nc2ccccc2)CC1)Nc1ccccc1 | 5.2µM* | -2% | -13 | . | -6
O=C(COC(=O)c1ccc(N2CCCC2=O)cc1)NCc1ccco1 | 9% | -7% | -1 | 24% | 5
Cc1cc(N2CCCC2=O)cc(C)c1CN1C(=O)c2ccccc2C1=O | . | 2% | 15 | 18% | 27*
N#CC(C#N)=Cc1ccccc1OCc1ccccc1 | -8% | -51% | 23 | ? | 43*
CN(c1ccccc1)S(=O)(=O)c1cccc(C(=O)OCC(=O)NCc2ccc3c(c2)OCO3)c1 | 23% | 22% | -10 | 10% | -2
COCCCNc1nc2nonc2nc1N(C)CC1CCCN1C (stereo not drawn) | -5% | -3% | -11 | -10% | -2
Cc1ccc(-c2cc(-c3ccccc3C)[nH]n2)c(O)c1 | -98% | 5% | 42* | -24% | 40*
COc1cc(COCC(O)CN2CCN(Cc3ccccc3)CC2)cc(OC)c1OC (stereo not drawn) | -82% | . | -16 | -16% | -13
CCOc1ccc(C(=O)Nc2cccc(C(=O)O)c2)cc1Cl | i[5.75 µM] | . | 59* | i | 38*
CCc1cc2c(CN3CCN(C)CC3)cc(=O)oc2cc1O | . | 3% | -18 | ? | -1
CCCn1c(C(C)Nc2nc(-c3cc(Cl)c(N)c(Cl)c3)cs2)nc2cc(Cl)c(N3CCCCC3)cc21 (stereo not drawn) | 7.4µM* | 22% | 2 | ? | 1
NC(=O)c1cnn(-c2cc(Oc3ccccc3)ncn2)c1N | 80% | -3% | 59 | 86% | 47*
COc1ccc(Nc2nc(-c3cccs3)cs2)c(OC)c1 | 180% | -5% | 106* | . | 46*
CNC(=O)CS(=O)(=O)CC(=O)Nc1cc(OC(C)C)c(Cl)cc1Cl | -25% | -3% | 3 | -2% | -1
O=C(CN1CCOC1=O)N1CCCC(N2CCN(c3cccc(C(F)(F)F)c3)CC2)C1 (stereo not drawn) | -23% | 4% | -6 | 3% | 7
O=C(Nc1ccccc1C(F)(F)F)C1CCN(C(=O)Cc2ccccc2)CC1 | -20% | -10% | -3 | 7% | -2
Cc1ccccc1NC(=S)NC(=O)c1cc(-c2ccccc2)nc2ccccc12 | 9.3µM* | ? | -3 | ? | -1
CCC(=O)Nc1ccc(C(=O)NNC(=O)c2cc(OC)c(OC)c(OC)c2)cc1 | i | 4% | 2 | 23% | -1
Nc1ccccc1SCC(=O)Nc1nccs1 | 5% | 0% | 10 | 30% | 4

Assay outcomes as filed in PubChem BioAssay.
